# About 2,300 (1%) of roughly 220,000 compounds were called active. Entries that show only a call come without a potency. Roughly 6% stayed inconclusive and do not appear here. Calls follow the shape of the dose curve; as a rule, active = well fitted inhibition curve with a large enough effect; inconclusive = small, poorly fitted or top-dose-only effect, or effect the other way; inactive = no such curve, though single readings can be large or run the other way. For the sample, actives were picked, then their nearest neighbours and some compounds at random.
# Molecular target: Neuropeptide S receptor (Homo sapiens) (UniProt Q6W5P4)
# Test: qHTS Assay for Antagonists of the Neuropeptide S Receptor: cAMP Signal Transduction; also: nearly all actives have a fitted effect of over 50% in size
# Details: CHO-NPSR cells, cAMP TR-FRET, antagonist mode; series mostly up to 38.3 µM
# Excerpt: NIH Chemical Genomics Center [NCGC] NIH Molecular Libraries Probe Production centers Network [MLPCN] MLPCN Grant: X01-DA026210-01 Assay Submitter (PI): Heilig, Markus Alexander NCGC Assay Overview: Neuropeptide S receptor (NPSR), previously known as GPR154, is a recently de-orphanized G protein coupled receptor. Its endogenous ligand is the 20 amino acids peptide Neuropeptide S (NPS). […] NPS and its receptor are found in various tissues. Specifically they are highly expressed in brain areas that have been implicated in modulation of arousal, stress and anxiety. Central administration of NPS in mice produces an unusual profile of activity by inducing wakefulness and arousal, while at the same time suppressing anxiety. Therefore, NPSR may represent a novel drug target for the treatment of sleep and anxiety disorders. To identify NPSR antagonists, we developed a cell-based cAMP assay. NPS can stimulate the production of cAMP in Chinese hamster ovary cells stably expressing NPS receptor. This change in intracellular cAMP level can be detected by a homogeneous LANCE cAMP assay based on the TR-FRET (time resolved fluorescence resonance energy transfer) between a europium-labeled cAMP tracer complex and a cAMP-specific antibody labeled with Alexa Fluor 647. The europium-labeled cAMP tracer complex is formed by the tight interaction between Biotin-cAMP (b-cAMP) and streptavidin labeled with Europium-W8044 chelate (Eu-SA). Light pulse at 320 nm excites the europium of the cAMP tracer and the energy emitted is transferred to the Alexa molecule bound to the cAMP antibody, generating a TR-FRET signal at 665 nm. Residual energy from the europium will produce a light at 620 nm. The native unlabeled cAMP from cell lysates competes with the europium-cAMP tracer for antibody binding and reversely reduces the emission signal of Alexa by interrupting FRET between the two labeled molecules. Both emission signals from the FRET donor (620 nm) and the acceptor (665 nm) can be detected by a plate reader in the TRF mode. Expression of result in fluorescence ratio (665 nm/620 nm) helps to normalize differences due to cell density and reagent dispensing. This assay was successfully optimized to a 1536-well plate format.
# NCGC Assay Protocol Summary: A Chinese hamster ovary (CHO) cell line stably expressing the NPS receptor (CHO-NPSR) was obtained from Dr. Heilig lab at NIAAA and maintained in F-12 Kaighn's media (Invitrogen, Carlsbad, CA, 21127) supplemented with 10 % FBS, 100 units/ml penicillin, 100 ug/ml streptomycin and 250 ug/ml geneticin at 37C, 5% CO2 in a humidified atmosphere. Before the assay, aliquots of cells were frozen and stored at -135C. The assay was performed in 1536-well format. Data are reported for both the ratio of the two emission wavelengths, and also for the component 'donor' channel, Em2=620. Data were normalized to the controls for basal activity (DMSO only) and 100% inhibition (No NPS control). IC50 values were determined from concentration-response data modeled with the standard Hill equation. NPS 1536-well assay protocol: (1) Fresh or frozen CHO-NPSR cells were suspended in F-12 Kaighn's media supplemented with 10 % FBS, 100 units/ml penicillin and 100 ug/ml streptomycin. Cells were plated at 4 ul/well (1200 cells) to white, tissue culture treated 1536-well plates, and then cultured at 37C, 5 % CO2 for 16 to 30 hours. (2) Add 23 nl/well of compound in DMSO solution. The final titration for each compound was between 0.6 nM and 46 uM. (3) Add 1 ul of stimulation reagent (1X HBSS buffer, 5 mM HEPES, 0.1% BSA, 500 uM RO-201724 (Sigma-Aldrich, B8279), 1.5% Alexa 647-labeled anti-cAMP antibody (from Perkin Elmer), 100 nM NPS) (4) Incubation at 37C, 5 % CO2 for 60 min. (5) Add 1 ul/well detection reagent. Detection reagent was prepared by adding biotin labeled cAMP (4%), streptavidin labeled with Europium-W8044 chelate (1.33%) and TritonX-100 (1%) to detection buffer. […]
# Potency is read from the fitted curve at half-maximal effect.
# Neuropeptide S receptor (Homo sapiens), sequence (Q6W5P4 whole entry, looked up): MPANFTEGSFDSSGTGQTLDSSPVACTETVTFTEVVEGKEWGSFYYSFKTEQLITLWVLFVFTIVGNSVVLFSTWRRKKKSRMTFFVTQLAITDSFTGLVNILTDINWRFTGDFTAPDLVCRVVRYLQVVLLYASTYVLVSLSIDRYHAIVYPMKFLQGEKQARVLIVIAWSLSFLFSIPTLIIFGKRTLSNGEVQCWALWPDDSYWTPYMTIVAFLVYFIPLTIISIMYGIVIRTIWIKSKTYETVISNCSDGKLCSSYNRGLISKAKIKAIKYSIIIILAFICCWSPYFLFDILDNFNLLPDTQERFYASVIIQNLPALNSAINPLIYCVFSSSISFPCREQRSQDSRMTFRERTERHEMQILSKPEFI
row,SMILES,Potency
1,COc1cccc(N2C(=O)NC(=O)/C(=C\c3ccc([N+](=O)[O-])s3)C2=O)c1,inactive
2,Fc1ccc(C2N3CCCN23)cc1 (stereo not given),inactive
3,CC(=O)Oc1ccccc1C(=O)Nc1ncc([N+](=O)[O-])s1,3.16 µM (active)
4,O=c1[nH]c(=O)n(-c2ccc(F)cc2)c(O)c1C=NCCN1CCCCC1,inactive
5,O=c1[nH]c(CN2CC=C(c3ccccc3)CC2)nc2scc(-c3cccs3)c12,inactive
6,CCC(C)n1c(O)c(/C=N/Nc2nc3c(c(=O)n(C)c(=O)n3C)n2C)c(=O)[nH]c1=S (stereo not given),inactive
7,CNC(=O)Nc1ccc(C(O)(C(=O)OC)C(F)(F)F)cc1 (stereo not given),inactive
8,CC1C2Cn3c(nc4ccccc43)C1N(C)O2 (stereo not given),inactive
9,O=C1CC(=O)N(Cc2ccccc2)C(=O)N1CCCCCCN1C(=O)CC(=O)N(Cc2ccccc2)C1=O,inactive
10,CCCCCCCCCCCCn1ccc(=N)cc1,6.31 µM (active)
11,CN(C)CC1CCCCC1=O (stereo not given),inactive
12,O=C1NC(=O)N(c2ccc(F)cc2)C(=O)/C1=C/c1ccc2c(c1)CCCN2Cc1ccccc1,inactive
13,Cc1cccc(N2C(=O)NC(=O)/C(=C\c3cnn(-c4ccccc4)c3)C2=O)c1,10 µM (active)
14,COc1cccc(CN2CCCC(C(=O)c3ccccc3SC)C2)c1O (stereo not given),inactive
15,COc1ccc(-n2c(O)c(C(C)=Nc3ccc4c(c3)CCC4)c(=O)[nH]c2=O)cc1,inactive
16,C/C=C/CC1(CC)C(=O)NC(=S)NC1=O,inactive
17,CCOc1cccc(=NC2CCCCC2)c2c(C)[nH]c(C)c12,6.31 µM (active)
18,CC1=C2C(=O)C3C(CC=C4CC(OC5OC(O)C(O)C(O)C5CO)CCC43C)C2CCC12OC1CC(C)CNC1C2C (stereo not given),inactive
19,CC(=O)Cc1ccc(OC(C)C)cc1,inactive
20,CCN1CC2C3CCC(C)(O3)C2C1 (stereo not given),inactive

# From PubChem BioAssay AID1461 (National Center for Advancing Translational Sciences (NCATS), 2008)
